Assay [1] in a line: ATG_M_06_XSP2: Attagene TRANS-FACTORIAL Multi-Species (XSP2) HepG2 Assay for M06 Transcription Factor (Internal Marker) (AID 2283811).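 Note: hits are increases in signal above the DMSO baseline.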 The gist of the method: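 HepG2, multiplexed reporter transfection; 24 h dosing; AR stimulated with 3 nM 6-alpha-fluorotestosterone + 1.5 nM norgestrel; RNA → RT-PCR → 6-FAM primer extension → HpaI → CE. Positive direction vs DMSO.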
Assay [2] relates to turtle Estrogen Receptor (ERa), gene 101933533. The assay can be described thus: ATG_trERa_XSP2: Attagene TRANS-FACTORIAL Multi-Species (XSP2) HepG2 Assay for turtle Estrogen Receptor (ERa) (AID 2283812).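 Note: human HepG2 liver cells transiently expressing turtle ERa-Gal4 chimeric receptor; actives raise reporter signal above DMSO so AC50 reflects agonist activity.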 The gist of the method: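 HepG2 cells transiently transfected with GAL4-UAS reporter units expressing turtle ERa-Gal4 chimera. Reporter mRNA measured after 24 h dosing by RT-PCR, fluorescent labelling and capillary electrophoresis; gain of signal fitted versus DMSO.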

Assay [3] concerns the target Estrogen receptor beta (Homo sapiens) (UniProt Q92731). The assay can be described thus: ATG_hERb_XSP2: Attagene TRANS-FACTORIAL Multi-Species (XSP2) HepG2 Assay for human Estrogen Receptor (ERb) (AID 2283813).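 Note: actives raise reporter mRNA above DMSO so AC50 reflects agonist induction.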 The gist of the method:
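HepG2 cells transiently transfected with GAL4-UAS reporter units and chimeric human ERb-Gal4, 24 h exposure. Reporter mRNA quantified by RT-PCR with FAM labelling, HpaI digestion and capillary electrophoresis; gain of signal versus DMSO.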

Assay [4] concerns the target GAL4 Transcription Factor (Internal Marker), GAL4 (gene 855828) (UniProt P04386). The assay can be described thus: ATG_GAL4_XSP2: Attagene TRANS-FACTORIAL Multi-Species (XSP2) HepG2 Assay for GAL4 Transcription Factor (Internal Marker) (AID 2283814).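 Note: GAL4 reporter mRNA background control in MRTU transfected cells not a receptor target.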 The gist of the method: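 HepG2 cells transiently transfected with GAL4-UAS reporter units, stimulated with 3 nM 6-alpha-fluorotestosterone plus 1.5 nM norgestrel, dosed 24 h. Reporter mRNA by RT-PCR/capillary electrophoresis; gain-of-signal fit versus DMSO, background control.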

The target in assay [5] is zebrafish Estrogen Receptor (ER1), esr1 (gene 259252) (UniProt P57717). As to the kind of experiment: ATG_zfER1_XSP2: Attagene TRANS-FACTORIAL Multi-Species (XSP2) HepG2 Assay for zebrafish Estrogen Receptor (ER1) (AID 2283816). The gist of the method:
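HepG2 cells transiently transfected with a GAL4-UAS reporter and a chimeric zebrafish ER1-Gal4 construct, dosed 24 h. Reporter mRNA quantified by RT-PCR, labelling, HpaI digestion and capillary electrophoresis, relative to DMSO.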

Assay [6] addresses zebrafish Thyroid Hormone Receptor alpha (TRa), thraa (gene 30670) (UniProt Q98867). The assay can be described thus: ATG_zfTRa_XSP1: Attagene TRANS-FACTORIAL Multi-Species (XSP1) HepG2 Assay for zebrafish Thyroid Hormone Receptor alpha (TRa) (AID 2283807). The gist of the method: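 HepG2 cells transiently transfected with GAL4-UAS reporter units including a zebrafish TRa–Gal4 chimera, dosed 24 h with 3 nM 6-alpha-fluorotestosterone present. Reporter mRNA quantified by RT-PCR and capillary electrophoresis; gain versus DMSO.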

The target of assay [7] is human Thyroid hormone Receptor beta (TRb), THRB (gene 7068) (UniProt P10828). The assay can be described thus: ATG_hTRb_XSP1: Attagene TRANS-FACTORIAL Multi-Species (XSP1) HepG2 Assay for human Thyroid hormone Receptor beta (TRb) (AID 2283808). An outline of the steps:
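HepG2 cells transiently transfected with reporter units driving GAL4-UAS reporters for chimeric NR-Gal4 proteins; 24 h chemical exposure with 3 nM 6-alpha-fluorotestosterone present. Reporter mRNA quantified by RT-PCR and capillary electrophoresis, gain of signal versus DMSO.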

Assay [8] deals with zebrafish Thyroid Hormone Receptor beta (TRb), thrb (gene 30607) (UniProt Q9PVE4). The assay can be described thus: ATG_zfTRb_XSP1: Attagene TRANS-FACTORIAL Multi-Species (XSP1) HepG2 Assay for zebrafish Thyroid Hormone Receptor beta (TRb) (AID 2283809). The gist of the method:
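HepG2 cells transiently transfected with multiplexed GAL4-UAS reporter units expressing chimeric zebrafish TRb–Gal4. Dosed 24 h with 3 nM 6-alpha-fluorotestosterone present; reporter mRNA measured by RT-PCR, HpaI digestion and capillary electrophoresis; gain of signal versus DMSO.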

The nature of assay [9]: ATG_XTT_Cytotoxicity_XSP1: Cytotoxicity Assessment in the Attagene TRANS-FACTORIAL Multi-Species (XSP1) HepG2 Assay (AID 2283810). The gist of the method: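 XTT viability readout taken at 24 hours post-dosing in HepG2 liver cells co-treated with 3 nM 6-alpha-fluorotestosterone. Signal loss relative to DMSO controls reflects cytotoxicity.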
Assay [10] deals with turtle Androgen Receptor (AR), gene 101947425. As to the kind of experiment: ATG_trAR_XSP2: Attagene TRANS-FACTORIAL Multi-Species (XSP2) HepG2 Assay for turtle Androgen Receptor (AR) (AID 2283815). An outline of the steps: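 HepG2 cells transiently transfected with GAL4-UAS reporter units for chimeric NR-Gal4 receptors; 24 h dosing in presence of 3 nM 6-alpha-fluorotestosterone and 1.5 nM norgestrel. Reporter mRNA by RT-PCR and capillary electrophoresis, gain of signal versus DMSO.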

Several values for one entry are separate records, joined by “and”; a condition that tells them apart may be missing. Equal values may be shown once. Records with an inconclusive call do not appear. Some compounds were tested as several samples or in several runs, with calls that do not always agree. Activity calls are given as the source filed them. Rule for the calls: active = hit-call score of the fitted dose curve at least 0.9, where 1 is the maximum; inconclusive = response in the unintended direction; inactive = score below 0.9.

Sequence of GAL4 Transcription Factor (Internal Marker), GAL4 (gene 855828) (P04386 whole entry, looked up, the tested form may be a part): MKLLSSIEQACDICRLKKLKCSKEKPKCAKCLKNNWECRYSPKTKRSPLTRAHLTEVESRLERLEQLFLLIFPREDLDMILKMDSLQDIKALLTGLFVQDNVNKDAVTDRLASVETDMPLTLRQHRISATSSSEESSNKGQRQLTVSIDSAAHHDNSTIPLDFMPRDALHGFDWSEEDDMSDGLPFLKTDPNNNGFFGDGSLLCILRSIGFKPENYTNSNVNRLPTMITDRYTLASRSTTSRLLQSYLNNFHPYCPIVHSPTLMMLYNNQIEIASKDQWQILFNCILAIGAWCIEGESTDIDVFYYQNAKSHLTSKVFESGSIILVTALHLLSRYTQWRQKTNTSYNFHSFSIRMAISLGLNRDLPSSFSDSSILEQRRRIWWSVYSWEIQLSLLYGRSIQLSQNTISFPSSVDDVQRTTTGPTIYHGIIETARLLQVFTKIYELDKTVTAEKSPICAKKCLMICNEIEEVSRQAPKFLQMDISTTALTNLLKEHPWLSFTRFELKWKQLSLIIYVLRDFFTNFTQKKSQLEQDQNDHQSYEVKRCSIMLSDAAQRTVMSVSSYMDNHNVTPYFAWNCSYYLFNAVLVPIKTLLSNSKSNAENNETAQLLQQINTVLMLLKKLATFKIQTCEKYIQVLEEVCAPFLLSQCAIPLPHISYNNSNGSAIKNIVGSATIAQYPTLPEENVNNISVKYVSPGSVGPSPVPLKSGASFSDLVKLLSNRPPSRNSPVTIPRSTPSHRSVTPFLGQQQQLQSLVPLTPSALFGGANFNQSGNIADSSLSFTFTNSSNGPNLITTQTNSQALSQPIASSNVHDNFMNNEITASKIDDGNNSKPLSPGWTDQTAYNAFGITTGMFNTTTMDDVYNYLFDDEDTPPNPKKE
Sequence of zebrafish Estrogen Receptor (ER1), esr1 (gene 259252) (P57717 whole entry, looked up, the tested form may be a part): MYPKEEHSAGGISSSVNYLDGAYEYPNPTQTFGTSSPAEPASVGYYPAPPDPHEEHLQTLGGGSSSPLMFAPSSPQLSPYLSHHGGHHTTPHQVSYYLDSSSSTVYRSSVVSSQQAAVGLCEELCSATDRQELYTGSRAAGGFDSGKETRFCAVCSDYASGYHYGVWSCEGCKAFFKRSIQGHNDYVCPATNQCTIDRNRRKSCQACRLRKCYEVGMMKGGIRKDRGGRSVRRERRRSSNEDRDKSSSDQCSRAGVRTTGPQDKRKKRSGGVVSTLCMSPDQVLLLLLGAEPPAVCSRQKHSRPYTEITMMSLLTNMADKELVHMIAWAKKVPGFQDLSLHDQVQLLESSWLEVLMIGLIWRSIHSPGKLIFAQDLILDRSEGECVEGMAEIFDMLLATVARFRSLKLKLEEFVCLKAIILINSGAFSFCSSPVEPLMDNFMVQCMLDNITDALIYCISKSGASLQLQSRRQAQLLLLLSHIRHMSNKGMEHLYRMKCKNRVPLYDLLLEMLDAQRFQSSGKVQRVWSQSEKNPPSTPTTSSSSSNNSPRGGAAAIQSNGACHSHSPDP
Sequence of human Thyroid hormone Receptor beta (TRb), THRB (gene 7068) (P10828 whole entry, looked up, the tested form may be a part): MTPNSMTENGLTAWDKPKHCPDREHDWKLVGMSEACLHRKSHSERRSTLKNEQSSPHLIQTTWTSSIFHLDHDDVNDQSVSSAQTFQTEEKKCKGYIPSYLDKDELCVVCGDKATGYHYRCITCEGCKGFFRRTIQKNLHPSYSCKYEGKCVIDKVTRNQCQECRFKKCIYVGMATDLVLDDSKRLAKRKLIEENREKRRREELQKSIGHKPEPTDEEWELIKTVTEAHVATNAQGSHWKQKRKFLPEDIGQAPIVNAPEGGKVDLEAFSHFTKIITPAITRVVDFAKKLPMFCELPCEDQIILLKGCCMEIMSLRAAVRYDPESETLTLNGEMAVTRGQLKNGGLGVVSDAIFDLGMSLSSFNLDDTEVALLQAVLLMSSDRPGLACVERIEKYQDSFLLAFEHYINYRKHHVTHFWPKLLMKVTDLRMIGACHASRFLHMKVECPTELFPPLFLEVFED
Sequence of zebrafish Thyroid Hormone Receptor alpha (TRa), thraa (gene 30670) (Q98867 whole entry, looked up, the tested form may be a part): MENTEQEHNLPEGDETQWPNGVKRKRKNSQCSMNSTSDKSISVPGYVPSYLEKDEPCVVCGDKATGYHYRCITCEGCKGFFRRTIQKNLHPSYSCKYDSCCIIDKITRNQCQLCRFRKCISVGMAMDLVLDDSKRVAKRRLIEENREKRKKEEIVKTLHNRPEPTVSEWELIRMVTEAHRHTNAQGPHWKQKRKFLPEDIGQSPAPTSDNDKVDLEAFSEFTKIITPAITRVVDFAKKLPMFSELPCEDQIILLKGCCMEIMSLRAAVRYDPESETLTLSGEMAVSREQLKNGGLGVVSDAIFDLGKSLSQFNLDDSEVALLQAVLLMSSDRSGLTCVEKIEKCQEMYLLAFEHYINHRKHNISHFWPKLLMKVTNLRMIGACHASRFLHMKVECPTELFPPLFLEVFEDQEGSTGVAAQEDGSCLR
Sequence of Estrogen receptor beta (Homo sapiens) (Q92731 whole entry, looked up, the tested form may be a part): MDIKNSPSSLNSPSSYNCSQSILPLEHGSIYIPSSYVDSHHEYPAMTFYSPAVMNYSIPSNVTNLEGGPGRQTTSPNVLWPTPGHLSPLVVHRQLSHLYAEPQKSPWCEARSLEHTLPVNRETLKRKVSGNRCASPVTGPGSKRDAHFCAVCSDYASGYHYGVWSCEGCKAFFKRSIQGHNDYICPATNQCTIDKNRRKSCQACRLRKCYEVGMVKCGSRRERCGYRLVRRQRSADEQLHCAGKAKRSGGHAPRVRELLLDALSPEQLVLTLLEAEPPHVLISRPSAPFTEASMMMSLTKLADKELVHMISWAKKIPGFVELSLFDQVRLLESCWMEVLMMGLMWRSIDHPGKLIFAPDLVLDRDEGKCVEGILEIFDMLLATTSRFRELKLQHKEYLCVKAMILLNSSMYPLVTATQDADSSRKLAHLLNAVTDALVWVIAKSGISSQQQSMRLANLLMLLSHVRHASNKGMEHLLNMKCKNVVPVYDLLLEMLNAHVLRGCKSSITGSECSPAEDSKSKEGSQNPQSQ
Sequence of zebrafish Thyroid Hormone Receptor beta (TRb), thrb (gene 30607) (Q9PVE4 whole entry, looked up, the tested form may be a part): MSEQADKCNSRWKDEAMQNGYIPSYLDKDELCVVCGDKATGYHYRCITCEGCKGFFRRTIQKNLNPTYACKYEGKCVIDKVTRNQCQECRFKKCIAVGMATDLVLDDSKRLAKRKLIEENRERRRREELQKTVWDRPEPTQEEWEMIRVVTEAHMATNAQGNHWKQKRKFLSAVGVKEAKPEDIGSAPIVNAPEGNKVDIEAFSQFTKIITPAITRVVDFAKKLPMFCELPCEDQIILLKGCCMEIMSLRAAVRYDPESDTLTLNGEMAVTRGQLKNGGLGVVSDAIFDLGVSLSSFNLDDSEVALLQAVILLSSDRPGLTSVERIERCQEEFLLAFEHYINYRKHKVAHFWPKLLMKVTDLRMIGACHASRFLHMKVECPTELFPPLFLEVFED

For orientation: AC50 means the midpoint of the concentration-response curve, whichever way the signal moves. On to `COc1ccc(C(=CC(=O)N2CCOCC2)c2ccc(Cl)cc2)cc1OC`, for which the molecule was called inactive in [1], in assay [2], in assay [3], in assay [4] and in [5]. Further, in [5], the AC50 is 58.2 µM (active).
Take `CCC(=O)Nc1ccc(Cl)c(Cl)c1`: the outcome in assay [1], in assay [2] and in assay [5] was inactive.
For `CCOP(=O)(NC(C)C)Oc1ccc(SC)c(C)c1` (stereo not drawn), the outcome in assay [1], in [3], in [4] and in assay [5] was inactive. Also, the AC50 in assay [2] was 100 µM (active) and 52.6 µM (active).
Regarding `C#CCC1=C(C)C(OC(=O)C2C(C=C(C)C)C2(C)C)CC1=O` (stereo not drawn), the result in [6], in assay [7], in [8], in [9], in assay [1] and in [3] was inactive. Besides, the molecule was called inactive in assay [5].
Take `CCC(CC)Nc1c([N+](=O)[O-])cc(C)c(C)c1[N+](=O)[O-]`: the outcome in [1], in assay [3] and in assay [5] was inactive. Moreover, the AC50 is 2.52 µM (active) and 1.7 µM (active) in assay [2]; 7.37 µM (active) in assay [5].
With `CCOP(=S)(OCC)Oc1ccc2c(C)c(Cl)c(=O)oc2c1`, the call in assay [6], in assay [8], in assay [1], in assay [2], in [3] and in assay [4] was inactive.
Consider `Nc1c(Cl)cc([N+](=O)[O-])cc1Cl`, for which the molecule was called inactive in assay [2], in assay [3], in assay [4] and in assay [5].
For `C#CC(C)(C)NC(=O)c1cc(Cl)cc(Cl)c1`, the call in assay [6], in [7], in [8], in [1], in assay [2] and in assay [4] was inactive.
Consider `CCc1cccc(C)c1N(C(=O)CCl)C(C)COC` (stereo not drawn), for which the call in assay [6], in assay [8], in [9], in assay [1], in assay [2] and in assay [3] was inactive. The molecule was called inactive in [4], in [10] and in assay [5].
On to `CCCOCC(=Nc1ccc(Cl)cc1C(F)(F)F)n1ccnc1`, for which the call in assay [6], in [7], in assay [8], in assay [1], in [3] and in assay [5] was inactive. In addition, the AC50 in assay [9] is 100 µM (active).
